Assay in all cases: DAPPL (digital affinity profiling via proximity ligation, sequencing); 10 mM Tris-HCl pH 7.5, 50 mM NaCl, 1 mM DTT, 4% glycerol, room temperature, 30 min; GST-TFs on glutathione beads, 16-mer random dsDNA library, 0.1% formaldehyde crosslink after washing; high values mean tight binding
What all share (settings): protein: recombinant; tags: N-terminal GST; dsDNA, one strand shown

In one assay the target is T1, FLI1 (Homo sapiens, UniProt Q01543 1-452).
T1 sequence: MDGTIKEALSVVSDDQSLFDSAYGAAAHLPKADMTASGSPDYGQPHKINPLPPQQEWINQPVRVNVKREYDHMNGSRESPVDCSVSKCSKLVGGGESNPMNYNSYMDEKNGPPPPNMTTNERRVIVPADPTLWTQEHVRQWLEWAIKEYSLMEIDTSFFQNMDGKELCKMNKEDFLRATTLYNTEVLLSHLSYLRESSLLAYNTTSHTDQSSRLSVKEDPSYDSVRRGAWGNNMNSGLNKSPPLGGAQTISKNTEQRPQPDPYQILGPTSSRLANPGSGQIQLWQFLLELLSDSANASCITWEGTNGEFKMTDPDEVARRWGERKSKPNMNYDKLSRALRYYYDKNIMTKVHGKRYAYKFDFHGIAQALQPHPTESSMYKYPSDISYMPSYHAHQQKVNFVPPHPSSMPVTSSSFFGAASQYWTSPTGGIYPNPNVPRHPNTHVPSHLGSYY
Summed up: (§1)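 Sequencing on an Illumina NextSeq500 followed washing, crosslinking with 0.1% formaldehyde, proximity ligation (BsaI/T4 ligase, 1 h, 37 °C) and PCR amplification of pools that had been incubated for 30 min at room temperature with 200 nmole of a random double-stranded 16-mer DNA library in Tris/NaCl/DTT/glycerol buffer. Each pool held DNA-barcoded human transcription factors, expressed in yeast as GST fusions and captured on glutathione beads, plus a tag-only sample. Binding signal is a hexamer's read frequency for a factor divided by its frequency in the tag-only sample.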

In a further assay the target is T2, ELK1 (Homo sapiens, UniProt P19419 1-428).
T2 sequence: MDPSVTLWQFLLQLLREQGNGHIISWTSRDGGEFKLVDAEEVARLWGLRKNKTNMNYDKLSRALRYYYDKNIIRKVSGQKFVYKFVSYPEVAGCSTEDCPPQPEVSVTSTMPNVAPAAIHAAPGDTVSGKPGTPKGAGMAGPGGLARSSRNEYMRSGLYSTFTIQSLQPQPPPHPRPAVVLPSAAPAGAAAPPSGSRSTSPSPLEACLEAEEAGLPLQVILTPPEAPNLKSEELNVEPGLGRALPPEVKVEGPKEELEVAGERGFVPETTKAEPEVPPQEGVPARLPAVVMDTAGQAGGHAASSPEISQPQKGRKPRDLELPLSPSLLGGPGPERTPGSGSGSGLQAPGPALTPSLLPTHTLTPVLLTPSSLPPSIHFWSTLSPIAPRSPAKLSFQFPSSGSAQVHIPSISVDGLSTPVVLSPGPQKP
In short, it runs like this: as §1

The next assay concerns the target ELF1 (Homo sapiens, UniProt P32519 1-619). Summed up:
as §1

Another assay has as its target T3, EHF (Homo sapiens, UniProt Q9NZC4 1-300).
T3 sequence: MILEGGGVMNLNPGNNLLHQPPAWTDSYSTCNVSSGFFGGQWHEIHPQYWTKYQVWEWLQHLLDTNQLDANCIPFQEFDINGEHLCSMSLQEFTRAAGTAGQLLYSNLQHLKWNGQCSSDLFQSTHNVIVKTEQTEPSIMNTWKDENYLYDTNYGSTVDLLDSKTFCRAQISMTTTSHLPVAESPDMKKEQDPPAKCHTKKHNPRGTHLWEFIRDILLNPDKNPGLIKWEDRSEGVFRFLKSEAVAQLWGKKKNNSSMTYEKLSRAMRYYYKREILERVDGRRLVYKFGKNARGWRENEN
In short, it runs like this: as §1

The target in another assay is SPIB (Homo sapiens, UniProt Q01892 1-262). Summed up:
as §1

A further assay concerns the target T4, ELK3 (Homo sapiens, UniProt P41970 1-407).
T4 sequence: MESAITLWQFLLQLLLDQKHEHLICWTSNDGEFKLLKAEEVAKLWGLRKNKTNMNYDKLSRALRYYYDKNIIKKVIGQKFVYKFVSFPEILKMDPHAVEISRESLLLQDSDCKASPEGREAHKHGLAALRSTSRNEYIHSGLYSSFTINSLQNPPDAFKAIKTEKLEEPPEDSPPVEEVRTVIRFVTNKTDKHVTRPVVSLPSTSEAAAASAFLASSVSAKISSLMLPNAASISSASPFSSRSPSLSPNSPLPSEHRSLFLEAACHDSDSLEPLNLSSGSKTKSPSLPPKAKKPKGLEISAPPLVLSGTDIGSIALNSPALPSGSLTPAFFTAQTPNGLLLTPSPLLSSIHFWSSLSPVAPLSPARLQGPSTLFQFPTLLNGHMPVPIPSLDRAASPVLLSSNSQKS
Summed up:
as §1

The target of another assay is T5, FEV (Homo sapiens, UniProt Q99581 1-238).
T5 sequence: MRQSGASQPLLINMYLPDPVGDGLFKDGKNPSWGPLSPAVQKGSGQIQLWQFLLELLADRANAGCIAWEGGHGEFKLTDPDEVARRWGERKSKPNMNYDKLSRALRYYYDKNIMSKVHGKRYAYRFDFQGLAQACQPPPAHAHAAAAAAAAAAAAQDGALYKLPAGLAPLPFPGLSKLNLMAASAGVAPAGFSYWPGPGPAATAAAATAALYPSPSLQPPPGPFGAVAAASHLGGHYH
In short, it runs like this: as §1

The target of another assay is ETV5 (Homo sapiens, UniProt P41161 1-510). In short, it runs like this:
as §1

A further assay has as its target T6, SPIC (Homo sapiens, UniProt Q8N5J4 1-248).
T6 sequence: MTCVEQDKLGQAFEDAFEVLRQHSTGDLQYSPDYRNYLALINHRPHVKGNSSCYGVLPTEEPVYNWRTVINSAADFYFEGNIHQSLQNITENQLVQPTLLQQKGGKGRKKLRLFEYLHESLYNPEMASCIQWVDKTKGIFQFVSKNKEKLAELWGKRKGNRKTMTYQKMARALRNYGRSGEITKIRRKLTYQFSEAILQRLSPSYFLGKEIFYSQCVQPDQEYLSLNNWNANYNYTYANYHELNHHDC
In short, it runs like this:
as §1

The target of another assay is ELF4 (Homo sapiens, UniProt Q99607 1-663). Summed up: as §1
A further assay has as its target ETV1 (Homo sapiens, UniProt P50549 1-477). In short, it runs like this:
as §1

Another assay deals with T7, ERF (Homo sapiens, UniProt P50548 1-548).
T7 sequence: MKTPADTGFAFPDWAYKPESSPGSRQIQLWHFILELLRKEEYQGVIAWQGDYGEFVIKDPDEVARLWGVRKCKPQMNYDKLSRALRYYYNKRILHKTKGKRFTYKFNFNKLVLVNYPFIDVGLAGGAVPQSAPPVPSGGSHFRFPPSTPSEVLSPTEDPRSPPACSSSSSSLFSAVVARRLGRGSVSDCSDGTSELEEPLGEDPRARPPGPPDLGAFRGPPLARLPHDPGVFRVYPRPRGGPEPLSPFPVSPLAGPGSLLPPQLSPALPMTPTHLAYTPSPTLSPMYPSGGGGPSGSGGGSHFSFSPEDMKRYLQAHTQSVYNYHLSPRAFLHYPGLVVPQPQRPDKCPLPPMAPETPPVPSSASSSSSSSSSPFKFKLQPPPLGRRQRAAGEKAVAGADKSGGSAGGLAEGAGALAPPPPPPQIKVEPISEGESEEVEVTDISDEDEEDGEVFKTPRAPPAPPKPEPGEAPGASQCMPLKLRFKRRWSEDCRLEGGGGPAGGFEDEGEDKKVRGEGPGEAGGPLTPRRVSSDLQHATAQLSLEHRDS
Summed up:
as §1

The target of the next assay is T8, ETV3L (Homo sapiens, UniProt Q6ZN32 1-361).
T8 sequence: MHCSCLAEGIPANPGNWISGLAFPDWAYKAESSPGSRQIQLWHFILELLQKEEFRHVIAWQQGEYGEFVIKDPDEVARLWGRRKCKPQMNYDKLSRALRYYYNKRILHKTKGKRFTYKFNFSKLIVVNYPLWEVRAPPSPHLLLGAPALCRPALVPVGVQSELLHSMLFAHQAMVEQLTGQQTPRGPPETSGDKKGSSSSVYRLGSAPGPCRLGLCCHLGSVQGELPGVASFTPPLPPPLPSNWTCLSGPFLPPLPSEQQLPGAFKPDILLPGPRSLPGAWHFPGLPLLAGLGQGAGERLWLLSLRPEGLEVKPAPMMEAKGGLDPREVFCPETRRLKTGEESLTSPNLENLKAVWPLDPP
Summed up: as §1

For a further assay, the target named is T9, ETS2 (Homo sapiens, UniProt P15036 1-469).
T9 sequence: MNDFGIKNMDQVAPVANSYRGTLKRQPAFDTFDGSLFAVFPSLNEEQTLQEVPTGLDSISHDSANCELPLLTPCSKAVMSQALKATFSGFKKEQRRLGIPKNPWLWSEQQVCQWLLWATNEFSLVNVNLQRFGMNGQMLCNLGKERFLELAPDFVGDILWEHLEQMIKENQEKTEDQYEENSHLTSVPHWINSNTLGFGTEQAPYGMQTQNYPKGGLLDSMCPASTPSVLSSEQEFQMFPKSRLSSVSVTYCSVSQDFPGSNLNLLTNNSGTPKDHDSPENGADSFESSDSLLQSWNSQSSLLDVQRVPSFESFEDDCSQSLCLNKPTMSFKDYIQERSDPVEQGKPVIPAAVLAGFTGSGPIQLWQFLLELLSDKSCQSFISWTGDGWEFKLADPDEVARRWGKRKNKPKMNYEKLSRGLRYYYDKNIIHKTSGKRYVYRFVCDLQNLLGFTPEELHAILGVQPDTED
Summed up:
as §1

For a further assay, the target named is T10, ELF5 (Homo sapiens, UniProt Q9UKW6-2 1-255).
T10 sequence: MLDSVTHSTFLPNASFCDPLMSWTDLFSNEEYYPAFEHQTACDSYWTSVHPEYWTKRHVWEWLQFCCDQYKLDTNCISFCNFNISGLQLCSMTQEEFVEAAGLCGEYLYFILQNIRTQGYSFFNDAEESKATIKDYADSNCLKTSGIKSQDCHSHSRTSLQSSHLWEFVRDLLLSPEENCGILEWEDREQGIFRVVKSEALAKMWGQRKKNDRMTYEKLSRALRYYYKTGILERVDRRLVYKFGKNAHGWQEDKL
Summed up:
as §1

A further assay addresses T11, ETV3 (Homo sapiens, UniProt P41162-2 1-143).
T11 sequence: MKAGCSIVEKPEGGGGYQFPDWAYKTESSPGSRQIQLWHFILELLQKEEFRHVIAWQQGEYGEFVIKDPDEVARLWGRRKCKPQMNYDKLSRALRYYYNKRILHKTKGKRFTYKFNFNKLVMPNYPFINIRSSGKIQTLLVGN
Summed up:
as §1

In the next assay the target is ETV6 (Homo sapiens, UniProt P41212 1-452). Summed up: as §1

This passage reports binding signal results from article PMC7862700, “An all-to-all approach to the identification of sequence-specific readers for epigenetic DNA modifications on cytosine”.

Sequence of ETV1 (P50549 whole entry): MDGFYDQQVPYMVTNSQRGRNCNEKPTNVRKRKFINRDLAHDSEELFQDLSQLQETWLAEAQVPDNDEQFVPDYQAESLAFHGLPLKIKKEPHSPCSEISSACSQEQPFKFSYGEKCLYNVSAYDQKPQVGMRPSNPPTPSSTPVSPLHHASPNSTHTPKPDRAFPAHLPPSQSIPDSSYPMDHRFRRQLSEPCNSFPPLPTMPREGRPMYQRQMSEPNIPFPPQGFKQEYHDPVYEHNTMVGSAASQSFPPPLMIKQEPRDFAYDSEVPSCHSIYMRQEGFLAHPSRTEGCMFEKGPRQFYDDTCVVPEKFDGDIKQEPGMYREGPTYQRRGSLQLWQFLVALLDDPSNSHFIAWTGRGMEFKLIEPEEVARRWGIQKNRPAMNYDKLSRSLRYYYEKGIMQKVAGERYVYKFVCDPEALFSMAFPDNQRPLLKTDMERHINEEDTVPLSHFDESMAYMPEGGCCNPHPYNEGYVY
Sequence of SPIB (Q01892 whole entry): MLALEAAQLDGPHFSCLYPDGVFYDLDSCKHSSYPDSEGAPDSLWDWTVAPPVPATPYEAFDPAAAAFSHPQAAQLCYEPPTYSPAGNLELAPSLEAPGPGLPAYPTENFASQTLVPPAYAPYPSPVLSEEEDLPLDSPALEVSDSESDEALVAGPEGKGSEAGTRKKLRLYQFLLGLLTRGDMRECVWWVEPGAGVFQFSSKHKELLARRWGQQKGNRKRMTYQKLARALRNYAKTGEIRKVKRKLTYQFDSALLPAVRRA
Sequence of ETV6 (P41212 whole entry): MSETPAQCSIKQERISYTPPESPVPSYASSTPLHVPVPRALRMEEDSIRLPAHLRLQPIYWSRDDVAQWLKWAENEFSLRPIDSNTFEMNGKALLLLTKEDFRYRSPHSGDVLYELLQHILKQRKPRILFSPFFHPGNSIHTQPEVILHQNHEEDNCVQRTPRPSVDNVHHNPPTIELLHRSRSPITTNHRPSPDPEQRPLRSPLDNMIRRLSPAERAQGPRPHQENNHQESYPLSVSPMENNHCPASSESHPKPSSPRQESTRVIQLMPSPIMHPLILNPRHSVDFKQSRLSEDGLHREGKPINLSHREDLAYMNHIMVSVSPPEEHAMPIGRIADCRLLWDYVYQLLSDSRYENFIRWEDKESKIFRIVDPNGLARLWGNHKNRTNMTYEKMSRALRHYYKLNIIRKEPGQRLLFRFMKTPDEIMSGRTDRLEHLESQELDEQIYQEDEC
Sequence of ELF1 (P32519 whole entry): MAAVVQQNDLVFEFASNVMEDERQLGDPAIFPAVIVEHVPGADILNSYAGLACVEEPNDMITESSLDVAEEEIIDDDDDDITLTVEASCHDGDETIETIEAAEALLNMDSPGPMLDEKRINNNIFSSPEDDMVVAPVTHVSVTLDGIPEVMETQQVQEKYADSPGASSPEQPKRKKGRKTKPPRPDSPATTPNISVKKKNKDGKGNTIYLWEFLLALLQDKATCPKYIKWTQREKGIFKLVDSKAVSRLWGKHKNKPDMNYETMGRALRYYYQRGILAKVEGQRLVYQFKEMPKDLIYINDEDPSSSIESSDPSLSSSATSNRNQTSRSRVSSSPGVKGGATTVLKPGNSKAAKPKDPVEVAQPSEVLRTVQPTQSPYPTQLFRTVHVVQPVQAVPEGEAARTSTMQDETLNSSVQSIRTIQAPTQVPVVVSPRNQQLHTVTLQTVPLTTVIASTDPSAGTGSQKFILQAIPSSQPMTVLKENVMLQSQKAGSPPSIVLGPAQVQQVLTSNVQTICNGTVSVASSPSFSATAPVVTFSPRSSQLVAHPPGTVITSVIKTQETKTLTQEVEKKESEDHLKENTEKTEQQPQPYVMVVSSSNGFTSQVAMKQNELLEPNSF
Sequence of ETV5 (P41161 whole entry): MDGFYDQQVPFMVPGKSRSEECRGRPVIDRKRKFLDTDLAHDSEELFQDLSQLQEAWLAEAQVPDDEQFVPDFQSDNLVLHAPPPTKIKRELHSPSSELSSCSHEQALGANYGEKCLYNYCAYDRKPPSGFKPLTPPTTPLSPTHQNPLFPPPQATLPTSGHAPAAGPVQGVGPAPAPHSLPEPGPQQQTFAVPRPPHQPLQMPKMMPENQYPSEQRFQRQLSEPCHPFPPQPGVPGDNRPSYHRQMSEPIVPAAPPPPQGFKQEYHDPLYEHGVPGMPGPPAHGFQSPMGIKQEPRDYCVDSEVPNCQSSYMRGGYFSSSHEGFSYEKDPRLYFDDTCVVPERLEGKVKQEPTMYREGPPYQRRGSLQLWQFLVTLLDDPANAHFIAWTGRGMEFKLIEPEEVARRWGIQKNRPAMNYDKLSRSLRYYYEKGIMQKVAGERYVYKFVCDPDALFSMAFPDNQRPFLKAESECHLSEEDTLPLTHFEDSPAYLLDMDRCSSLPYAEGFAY
Sequence of ELF4 (Q99607 whole entry): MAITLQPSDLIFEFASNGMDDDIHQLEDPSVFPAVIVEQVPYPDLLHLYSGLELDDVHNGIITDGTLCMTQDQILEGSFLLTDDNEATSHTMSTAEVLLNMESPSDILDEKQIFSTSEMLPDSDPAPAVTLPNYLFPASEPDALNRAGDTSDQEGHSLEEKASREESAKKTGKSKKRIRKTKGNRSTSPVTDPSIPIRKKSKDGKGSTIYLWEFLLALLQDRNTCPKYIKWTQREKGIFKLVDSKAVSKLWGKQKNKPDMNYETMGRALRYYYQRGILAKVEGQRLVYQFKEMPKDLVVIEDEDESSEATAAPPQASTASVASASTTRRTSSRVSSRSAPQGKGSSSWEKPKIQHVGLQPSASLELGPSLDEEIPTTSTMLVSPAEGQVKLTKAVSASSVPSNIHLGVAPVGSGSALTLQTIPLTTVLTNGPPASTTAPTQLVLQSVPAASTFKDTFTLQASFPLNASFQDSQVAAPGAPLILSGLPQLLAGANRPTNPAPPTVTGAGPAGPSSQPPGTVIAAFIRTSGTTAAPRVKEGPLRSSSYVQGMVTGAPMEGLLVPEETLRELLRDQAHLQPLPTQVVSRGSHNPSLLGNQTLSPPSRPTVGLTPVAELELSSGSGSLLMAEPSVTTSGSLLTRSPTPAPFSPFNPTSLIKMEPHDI

Turning to ACCACA, the binding signal is 1.05 fold enrichment (6-mer frequency, TF over GST control) in the assay with FLI1; 1.1 fold enrichment (6-mer frequency, TF over GST control) with ELK1; 1.08 fold enrichment (6-mer frequency, TF over GST control) with ELF1; 1.11 fold enrichment (6-mer frequency, TF over GST control) with EHF; 1.04 fold enrichment (6-mer frequency, TF over GST control) with SPIB; 1.14 fold enrichment (6-mer frequency, TF over GST control) with ELK3. Also, the binding signal with FEV is 1.05 fold enrichment (6-mer frequency, TF over GST control); with ETV5 it was 1.03 fold enrichment (6-mer frequency, TF over GST control); with SPIC, 1.1 fold enrichment (6-mer frequency, TF over GST control); in the assay with ELF4 it was 1.11 fold enrichment (6-mer frequency, TF over GST control); in the assay with ETV1, 1.09 fold enrichment (6-mer frequency, TF over GST control); with ERF, 1.05 fold enrichment (6-mer frequency, TF over GST control). For the same sequence, the binding signal was 1.16 fold enrichment (6-mer frequency, TF over GST control) with ETV3L; 1.06 fold enrichment (6-mer frequency, TF over GST control) with ETS2; 1.09 fold enrichment (6-mer frequency, TF over GST control) in the assay with ELF5; 1.02 fold enrichment (6-mer frequency, TF over GST control) with ETV3; 1.08 fold enrichment (6-mer frequency, TF over GST control) with ETV6.
